Measurements as given in PubChem BioAssay AID2797 (The Scripps Research Institute Molecular Screening Center, 2010).
Out of some 320,000 compounds screened, about 820 (0.26%) were called active. This is one part of a sample in which actives are shown more often than they occur. A number with no mark means an inactive call.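 How the source made its calls: active means activation above the mean activation of all tested compounds plus 3 SD, per screening run (cut at about 20% in these data); inactive means the rest.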

Biological target: Vasopressin V1a receptor (Homo sapiens) (UniProt P37288)
Sequence (P37288 whole entry, looked up): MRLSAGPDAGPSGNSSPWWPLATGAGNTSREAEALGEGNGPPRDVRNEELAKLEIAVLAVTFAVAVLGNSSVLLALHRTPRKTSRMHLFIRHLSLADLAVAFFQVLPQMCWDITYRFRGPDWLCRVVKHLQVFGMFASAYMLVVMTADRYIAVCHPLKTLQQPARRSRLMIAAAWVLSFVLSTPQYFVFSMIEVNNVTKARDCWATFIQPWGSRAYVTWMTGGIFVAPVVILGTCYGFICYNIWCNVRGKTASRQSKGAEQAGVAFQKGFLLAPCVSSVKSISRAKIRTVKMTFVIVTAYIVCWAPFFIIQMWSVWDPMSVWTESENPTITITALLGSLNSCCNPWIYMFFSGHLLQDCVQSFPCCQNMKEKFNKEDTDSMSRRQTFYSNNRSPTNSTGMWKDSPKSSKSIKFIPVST
Assay: V1R activation via calcium rise – fluorescence, CHO-V1R cells, counter-screen for OXTR agonist project, primary screen (AID 2797);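 further: signal is peak over basal fluorescence ratio across a 100 second FLIPR read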
Settings: Fluo-8 calcium fluorescence, agonist mode, at 3 µM, active compounds read high, 0% DMSO, 100% 3 nM vasopressin

Row | Compound | activation
1 | CCCc1nc2c(c(=O)c3ccccc3n2C)c(=O)n1C1CCCCCC1 | 86.8% (active)
2 | CCNC(=S)NNC(=O)Cc1ccccc1 | -0.19%
3 | O=C(CCc1[nH]c2ccccc2c1Sc1ccccc1)N(CCO)CCO | 0.05%
4 | O=c1c2cc(Br)ccc2nc(-c2cccc(Cl)c2)n1O | 39% (active)
5 | CN(C)c1ccc(C=C2C(=O)OC3(CCCC3)OC2=O)cc1 | 2.02%
6 | Cc1nc(C(=O)NCc2ccccc2)sc1C1(C)CC(c2cccnc2)=NO1 (configuration not stated) | 33.9% (active)
7 | CN(C)/C=C1/Nc2ccccc2C1=O | 1.1%
8 | C=CCOCCN(C)C1=NS(=O)(=O)c2ccccc21 | -0.21%
9 | CCC(Oc1ccccc1C)C(=O)Nc1ccc(S(=O)(=O)Nc2cc(C)on2)cc1 (configuration not stated) | -0.02%
10 | COc1ccc2c(c1)C(=O)Nc1cc(Cl)ccc1N2 | 3.78%
11 | COc1cc(OC)cc(C(=O)NCC(=O)OCC(=O)NC(C)CCc2ccccc2)c1 (configuration not stated) | -0.08%
12 | Cc1ccc(S(=O)(=O)NCCC(=O)NNC(=O)C2COc3ccccc3O2)cc1 (configuration not stated) | -0.1%
13 | Cc1c(Br)cc(C(=O)N2CCCCCC2)c(C)c1C | -1.61%
14 | O=C(CN1C(=O)CCC1=O)Nc1ccc(S(=O)(=O)N2CCOCC2)cc1 | 0.29%
15 | CCNC(=O)CC1C(=O)N(c2ccc(OC)cc2)C(=S)N1CCc1ccncc1 (configuration not stated) | -0.58%
16 | Cc1cc(NC(=O)CCN2CCN(Cc3ccccc3)CC2)ccc1Br | 26.5% (active)
17 | Cc1ccccc1NC(=O)NCC1CCN(Cc2cccc(Cl)c2)CC1 | 3.18%
18 | CCCCCCn1cc(C(=O)O)c(=O)c2cc(F)c(N3CCCCC3)cc21 | 1%
19 | CCOc1ccc(Cn2nnc(C(=O)NCc3ccccc3)c2N)cc1 | 27.1% (active)
20 | O=C(O)/C=C/c1ccc(OCCCF)cc1 | 0.21%
21 | Cc1cc(N2C(=O)C(O)=C(C(=O)c3ccc(C)o3)C2c2ccc(OCc3ccccc3)cc2)no1 (configuration not stated) | 0.41%
22 | CCOC(=O)Cc1c(C)nc2c(C#N)c(C)nn2c1C | -0.1%
23 | Cc1nn(C)cc1N1C(=O)c2cccc3c(N)ccc(c23)C1=O | 66.8% (active)

Row | Compound | activation
24 | Cc1ccc(OCCNC(=O)CNC(=O)c2ccc(C)c(C)c2)cc1 | -0.83%
25 | O=C(OCCN=C1NS(=O)(=O)c2ccccc21)c1cccc([N+](=O)[O-])c1 | 3.94%
26 | Cc1cccc(NC(=S)NCCc2ccc(Cl)cc2)c1C | 0.32%
27 | COc1ccc(N2C(=O)c3cccc4cccc(c34)C2=O)nn1 | -0.33%
28 | Nc1c(C(=O)c2cccs2)sc2nsc(SCCN3CCCCC3)c12 | 34.8% (active)
29 | COc1cc(OC)cc(C(=O)N[C@H](C(=O)OCC(=O)NC(C)c2ccccc2)C(C)C)c1 (some centres not stated) | 68.5% (active)
30 | Cc1ccc(O)c(NC(=S)NC(=O)COc2ccc(Br)cc2)c1 | 56% (active)
31 | CCNC(=O)COc1cc(C)c(Br)c(C)c1 | 2%
32 | COCCN(C(=O)CC1CCCCC1)c1c(N)n(CC(C)C)c(=O)[nH]c1=O | -0.63%
33 | O=C(N/N=C/c1cc([N+](=O)[O-])ccc1O)/C(=C\c1cccs1)NC(=O)c1ccccc1 | 0.52%
34 | COc1ccc(CCNc2cc(C)nc3c(-c4ccc(Cl)cc4)c(C)nn23)cc1OC | -0.66%
35 | S=C(NCC1COc2ccccc2O1)Nc1ccc(Br)cc1 (configuration not stated) | 5.7%
36 | Cc1noc(C)c1NC(=O)Nc1cccc2c1O[C@H](CN(C)C(=O)Nc1ccccc1)[C@@H](C)CN([C@H](C)CO)C2=O | 0.98%
37 | COC(=O)c1sc(-c2ccc(C(C)(C)C)cc2)cc1NC(=O)/C=C/C(=O)O | 28.5% (active)
38 | CN1/C(=C\C=C2\N=C(c3ccc(F)cc3)OC2=O)C(C)(C)c2ccccc21 | 2.99%
39 | CCOC(=O)N1CCN(CCC(=O)Nc2ccccc2)CC1 | 0.3%
40 | CCOC(=O)c1c(S(=O)(=O)Nc2ccc(CN3CCC(C)CC3)cc2)c(C)n(C)c1C | 0.65%
41 | Nc1ccc2nc3c(=O)[nH]c(=S)[nH]c3nc2c1 | 33.2% (active)
42 | COc1ccc(NC(=O)CN(Cc2ccccc2)S(C)(=O)=O)cc1OC | 0.58%
43 | COc1cc(OC)c(N2CC(C(=O)Nc3cc(Cl)ccc3N3CCOCC3)CC2=O)cc1Cl (configuration not stated) | 2.59%
44 | COc1ccccc1NC(=O)/C=C/C(N)=O | 0.73%
45 | Cc1ccc(S(=O)(=O)NC2CCCCCC2)cc1C(N)=O | 3.64%
46 | C=CCSc1nc2c(c(=O)[nH]c(=O)n2C)n1Cc1ccccc1 | 0.69%

Row | Compound | activation
47 | O=C(/C=C(O)/C=C/c1ccc(O)cc1)/C=C/c1ccc(O)cc1 | 76.2% (active)
48 | CCOC(=O)C1=C(NC(=S)NC(=O)c2ccccc2)c2ccccc2CC1(C)C | 29.8% (active)
49 | CC(=O)Nc1cccc(NC(=O)CSc2nccn2Cc2ccc(F)cc2)c1 | 3.25%
50 | CCOc1ccc(NC(=O)CSc2nncn2C)cc1 | 0.81%
51 | COc1ccc(C(=O)C2CCCN(Cc3cccn3-c3ccccn3)C2)c(C)c1 (configuration not stated) | 8%
52 | O=C(C[n+]1ccc2c(c1)nnn2-c1ccccc1)c1ccc(Cl)cc1 | -1.54%
53 | C=CCN(C(=O)Nc1ccc2oc(C)nc2c1)c1ccccc1 | 0.19%
54 | COc1ccc(CCC(=O)c2ccc(OC)cc2)cc1 | -0.9%
55 | O=C(NCc1cccnc1)c1cc(S(=O)(=O)N2CCOCC2)c(Cl)cc1Cl | 1.17%
56 | COc1cc(/C=C2/SC(=S)N(Cc3ccccc3)C2=O)cc(OC)c1O | 15.3%
57 | O=C1Nc2ccccc2/C1=C/c1ccnc2ccccc12 | 3.16%
58 | Cc1ccc(C)c(CN2CCC(CNC(=O)Nc3ccc(C)c(F)c3)CC2)c1 | 4.31%
59 | Cn1c2ccccc2c(=O)c2c(=O)n(Cc3ccco3)c(COc3ccccc3)nc21 | 2.23%
60 | CCSc1nc(C)c(CCOc2cccc(C)c2)c(=O)[nH]1 | -0.28%
61 | O=C(c1ccc(Br)o1)N(c1ccccn1)C1CCCCC1 | -0.71%
62 | CCOC(=O)N1CCC(O)(c2cc(C)c(C)cc2C)CC1 | 0.01%
63 | Cc1ccc(NC(=O)CSc2nn3c(=O)c(C)nnc3s2)cc1Cl | 0.31%
64 | CCOC(=O)Cn1c(=O)oc2cc(S(=O)(=O)N(C)Cc3ccco3)ccc21 | 1.45%
65 | Fc1ccc(NC(=S)N2CCc3[nH]c4ccccc4c3C2)cc1 | 4.06%
66 | CCOc1ccc2[nH]c3nc(SCC(=O)NC4CCCC4)nnc3c2c1 | 1.39%
67 | Cc1nc(-c2ccc(Cl)cc2)sc1C1(C)CC(c2ccccc2F)=NO1 (configuration not stated) | 0.6%
68 | Cn1c2ccccc2c(=O)c2c(O)cccc21 | 0.32%
69 | COc1ccc(Cc2nnc(SCC(=O)N(c3ccccc3)C(C)C)n(N)c2=O)cc1 | -1.17%

Row | Compound | activation
70 | COCC1CCN(C(=O)CCc2nnc(C3(c4ccc(Cl)cc4)CCC3)o2)C1 (configuration not stated) | -0.39%
71 | COc1cccc2cc(C(N)=O)/c(=N\NC(=O)c3ccccc3)oc12 | 1.9%
72 | O=C(CN1CCCCCC1)Nc1ccc(S(=O)(=O)N2CCCCC2)cc1 | 0.94%
73 | NC(=O)c1cc(-c2cccnc2)nc2ccc(Br)cc12 | -0.49%
74 | COc1ccc(F)cc1S(=O)(=O)N1CCCCC1 | 0.03%
75 | Cc1onc(-c2ccccc2)c1C(=O)N=C(N)c1ccc(Cl)cc1 | 0.22%
76 | CC(C)(C)NC(=O)C(=O)NCc1ccncc1 | 0%
77 | Cc1cc(NC(=O)CCC(=O)N(CC(=O)NCC2CCCO2)c2ccccc2)no1 (configuration not stated) | -0.14%
78 | COc1cc(NC(=O)COC(=O)c2cc(S(=O)(=O)N3CCOCC3)ccc2F)cc(OC)c1 | 1.44%
79 | CCOc1ccc(Cn2nnc(C(=O)Nc3ccc(OC)cc3OC)c2N)cc1 | 12.4%
80 | CC(Oc1ccc2ccccc2c1)C(=O)NNC(=S)NC(=O)c1ccco1 (configuration not stated) | 23% (active)
81 | Cc1ccc(C(=O)NCCNC(=O)c2cnccn2)cc1 | 0.28%
82 | CC1(C)S[C@@H]2[C@H](NC(=O)COc3ccccc3)C(=O)N2C1C(=O)OCc1ccccc1 (some centres not stated) | 1.45%
83 | Cc1cc2nc3c(=O)n(Cc4ccccc4)c(=O)[nH]c3nc2cc1N | 73.4% (active)
84 | CCC(C(=O)OCC(=O)Nc1ccc(C(=O)Nc2ccc(OC)cc2)cc1)c1ccccc1 (configuration not stated) | 6.96%
85 | CCCc1ccc(C(=O)[C@@H]2[C@@H](C(C)=O)N3c4ccc(F)cc4C=C[C@@H]3[C@@]23C(=O)Nc2ccccc23)cc1 | -0.96%
86 | Cc1ccc(C(=O)NCC(=O)OCc2nnc(-c3ccccc3)o2)cc1 | 1.89%
87 | CC1CN(C(=O)c2ccccc2NS(=O)(=O)c2cccc([N+](=O)[O-])c2)CC(C)O1 (configuration not stated) | 1.41%
88 | O=C(Cc1ccc(Cl)cc1)NC(=S)Nc1ccccc1O | 47.5% (active)
89 | C=CCOc1cccc(C2C(C(=O)c3ccc(C)o3)=C(O)C(=O)N2CCCn2ccnc2)c1 (configuration not stated) | -0.49%
90 | COc1ccc([C@H]2CC(=O)C=C(c3ccc(OC(F)(F)F)cc3)C2)cc1OC | 1.96%
91 | Cc1cc(C)nc(NS(=O)(=O)c2ccc(N3C(=O)C4CCCCC4C3=O)cc2)n1 (configuration not stated) | 1.65%
92 | COc1ccc(C2C=C(c3ccc(Br)cc3)Nc3nc(NS(C)(=O)=O)nn32)cc1 (configuration not stated) | 23.5% (active)
